Screening results from PubChem BioAssay.
CYP2C9 inh = blocks human cytochrome P450 2C9; CYP2C9 Supersomes, luciferin-H conversion, luminescence; AID 777; P11712; 96,000 tested, 20% active; inhibition, % at 5 µM;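 active = blocking of liver enzyme CYP2C9 beyond about 50% at 5 µM, limit read from the data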
Target sequence (P11712 whole entry, looked up): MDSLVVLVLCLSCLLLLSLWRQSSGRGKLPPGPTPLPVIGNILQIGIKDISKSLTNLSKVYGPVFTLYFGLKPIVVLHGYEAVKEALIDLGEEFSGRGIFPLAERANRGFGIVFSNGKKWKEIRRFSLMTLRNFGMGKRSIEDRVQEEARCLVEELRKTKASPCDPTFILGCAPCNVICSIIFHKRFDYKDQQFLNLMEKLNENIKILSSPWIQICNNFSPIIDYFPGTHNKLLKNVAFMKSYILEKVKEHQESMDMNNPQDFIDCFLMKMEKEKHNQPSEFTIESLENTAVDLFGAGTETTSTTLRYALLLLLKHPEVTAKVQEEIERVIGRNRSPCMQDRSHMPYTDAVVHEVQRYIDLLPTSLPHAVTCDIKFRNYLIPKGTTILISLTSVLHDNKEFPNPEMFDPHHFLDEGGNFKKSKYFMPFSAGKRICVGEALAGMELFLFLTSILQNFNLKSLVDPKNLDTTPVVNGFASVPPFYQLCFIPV
CYP2C19 act = increases human CYP2C19 enzyme activity. P33261. recombinant CYP2C19, luciferin-H EGE luminescence; hits give high values; 0 = fully inhibited enzyme, 1 = untreated enzyme. activation factor at 5 µM. 96,000 tested, under 10 active. AID 1025;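 active = activation factor of at least 2 at 5 µM in the primary screen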;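 also: 0 = wells with 2.5 mM tranylcypromine and 1 = vehicle-only wells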
CYP2C9 activ = increases human cytochrome P450 2C9 activity; activation factor at 5 µM; recombinant CYP2C9, luciferin-H conversion, luminescence; hits give high values; factor 1 = untreated enzyme, 0 = blocked; P11712; 96,000 tested, 1.4% active;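 active = activation factor of 2 or more for CYP2C9 at a 5 µM dose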;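 also: 0 = sulfaphenazole-blocked wells and 1 = vehicle-only wells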
CYP2C19 inh = blocks human cytochrome P450 2C19; P33261; CYP2C19 Supersomes, luciferin-H EGE luminescence, 30 min; inhibition, % at 5 µM; 96,000 tested, 21% active;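 active = CYP2C19 inhibition above a set limit at 5 µM in the primary screen, cut at about 50% in these data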;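 also: plate controls were negative control wells for no effect and 2.5 mM tranylcypromine positive control for full effect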
Measles CPE = protection of cells from measles virus | Measles virus-infected cells, CPE protection, absorbance | 140,000 tested, 1.5% active | protection (pct of control), % at 4 µM | AID 841; in the data active = protection mostly above about 24%, no sharp cut-off; inactive = mostly below about 26%
* marks the source's active call; other numbers are inactive results; . = no result shown. An excerpt weighted towards active compounds, which were near 22% of everything screened.

SMILES | CYP2C9 inh | CYP2C19 act | CYP2C9 activ | CYP2C19 inh | Measles CPE
CCN(CC)S(=O)(=O)c1cccc(-c2nnc(SCCCC(=O)c3ccc(F)cc3)o2)c1 | 87* | 0 | 0.1 | 95* | 14
O=C(Nc1ccc2c(c1)OCO2)C1(S(=O)(=O)c2ccc(Cl)cc2)CC1 | 85* | 0.7 | 0.2 | 31 | 3
CCOC(=O)c1[nH]c2ccc(OC)cc2c1NC(=O)CN1CCc2ccccc2C1 | 81* | 0.2 | 0.2 | 77* | 19
COc1cc(C(=O)Oc2cccc(C)c2)cc(OC)c1OC | 26 | 0.9 | 0.7 | 10 | 7
O=C(CCSCCc1ccccn1)Nc1c(F)cc(F)cc1Br | . | . | . | . | 10
Cc1nnn(C23CC4CC(CC(C4)C2)C3)n1 | -7 | 0.9 | 1.1 | 11 | 3
C=CCn1c(SCC(=O)Nc2cc(C)cc(C)c2)nnc1-c1cnccn1 | -3 | 1 | 1 | 4 | .
COc1ccc(CCNC(=O)COC(=O)C23CC4CC(CC(C4)C2)C3)cc1 | . | . | . | . | 9
C=CCn1c(SCc2ccc(C#N)cc2)nnc1-c1ccccc1 | -11 | 0.6 | 1.1 | 43 | 12
CN1C(=S)N(c2ccccc2)C(=O)/C1=C/c1cccs1 | . | . | . | . | 3
Cc1cc(Cl)ccc1OCCCC(=O)Nc1cccnc1 | 41 | 0.5 | 0.6 | 50* | 3
COc1ccc(S(=O)(=O)N2CCCC2C(=O)Nn2cnnc2)cc1 (configuration not stated) | -7 | 0.9 | 1.1 | 7 | 23
N#C/C(=C\c1ccc[nH]1)Sc1nc2ccccc2s1 | 77* | 0.1 | 0.2 | 92* | 4
CCNC(=O)Cc1ccc(NS(=O)(=O)c2ccc(F)cc2)cc1 | 53* | 0.7 | 0.5 | 27 | 9
CCOC(=O)N1CCC(NC(=O)Cn2nc(Cc3ccncc3)c3ccccc3c2=O)CC1 | 77* | 0.4 | 0.2 | 55* | 30
CCn1c(SCc2nc3ccccc3c(=O)[nH]2)nc2ccccc2c1=O | . | . | . | . | 26
C=CCOn1c(C)c(C(C)=O)c2c3nonc3ccc21 | . | . | . | . | 12
CCCc1cc(C(N)=O)c(NC(=O)c2cc(C)on2)s1 | 64* | 0.8 | 0.4 | 18 | 16
CCN(C(=O)C1CCN(S(=O)(=O)c2cccc3nonc23)CC1)c1ccccc1 | 26 | 0.8 | 0.7 | 18 | 2
CC(=O)Nc1ccc(S(=O)(=O)Nc2nc3ccccc3nc2N2CCc3ccccc3C2)cc1 | . | . | . | . | 13
COc1ccc(CCNC(=O)c2c[nH]c3ccccc3c2=O)cc1OC | 29 | 0.5 | 0.7 | 50* | 10
CC(=O)Nc1cccc(-c2nnc(SCc3ccccc3C#N)n2C)c1 | -6 | 0.4 | 1.1 | 62* | 3
Cc1nc(NCc2ccc3c(c2)OCO3)c2oc3ccccc3c2n1 | . | . | . | . | 19
CC(C)CC(=O)Nc1nnc(SCC(=O)Nc2ccc3c(c2)OCO3)s1 | . | . | . | . | 6
COc1cc(/C=N/n2cnnc2)ccc1OCCSc1ccc(C)cc1 | 54* | 0.2 | 0.5 | 80* | 3
SMILES | CYP2C9 inh | CYP2C19 act | CYP2C9 activ | CYP2C19 inh | Measles CPE
CN(c1ccc(C(=O)Nc2ccccc2Sc2ccccc2)cc1)S(C)(=O)=O | 46 | 0.7 | 0.5 | 30 | 38
Cn1c(SCc2ccccn2)nnc1-c1ccncc1 | 36 | 0.1 | 0.6 | 94* | 5
Cc1cccc(N(CC(=O)Nc2ccccc2F)S(C)(=O)=O)c1 | 69* | 0.1 | 0.3 | 92* | 25
O=C(CCC1CCCCC1)Nc1ccccc1O | 64* | 0.1 | 0.4 | 93* | 14
O=C(OCC(=O)N1CCOCC1)c1ccccc1SCC(=O)N1CCCC1 | -7 | 1 | 1.1 | 1 | 22
CC(C)(C)c1cc(Br)ccc1OCC(=O)Nc1ncn[nH]1 | 34 | 0.5 | 0.7 | 54* | 23
CCN(C(=O)CCN1C(=O)c2ccccc2C1=O)C1CCCCC1 | -45 | 0.2 | 1.4 | 78* | 2
Cn1cc(Cl)c(C(=O)Nc2nc3ccc(Cl)cc3s2)n1 | -33 | 1.2 | 1.3 | -22 | .
Cc1cc2ncn(S(=O)(=O)N3CCCCC3)c2cc1C | 7 | 0.8 | 0.9 | 25 | 5
CCCn1c(Cc2ccccc2)n[nH]c1=S | -5 | 0.8 | 1.1 | 16 | 28
O=C(CCOc1ccccc1)OCC(=O)c1cc2ccccc2o1 | 65* | 0.3 | 0.4 | 70* | 10
CC(C)COc1ccc(CN=C(N)N=C(N)N)cc1Cl | . | . | . | . | 6
Cn1c(CN2CCCC2)nc2cc(NS(=O)(=O)c3ccccc3)ccc21 | -5 | 0.8 | 1.1 | 25 | 0
COc1ccc(Cl)cc1C(=O)Nc1ccc(NC(=O)c2ccco2)cc1 | 38 | 1 | 0.6 | 4 | 2
CC(OC(=O)CCCc1nc2ccccc2s1)C(N)=O (configuration not stated) | -18 | 0.8 | 1.2 | 16 | 29*
O=C(COc1ccccc1Cl)Nc1nc(-c2cccs2)cs1 | 82* | 0.6 | 0.2 | 41 | 33
COc1ccc(N(CC(=O)Nc2cccc(C)c2C)S(=O)(=O)c2c(C)n[nH]c2C)cc1 | 51* | 0.5 | 0.5 | 54* | 10
Cc1n[nH]c(C)c1S(=O)(=O)N1CCCC(C(=O)Nc2ccc3c(c2)OCCO3)C1 (configuration not stated) | 44 | 0.7 | 0.6 | 31 | 21
CCOc1ccc(C(=O)NCC(=O)OCc2cc(C(C)=O)ccc2OC)cc1 | . | . | . | . | 7
Cc1cccc(NC(=O)/C(=C/c2cccc([N+](=O)[O-])c2)NC(=O)c2cccs2)c1 | . | . | . | . | 10
N=c1c(C(=O)NCc2ccccc2)cc2c(=O)n3ccccc3nc2n1Cc1ccco1 | 48 | 0.7 | 0.5 | 26 | 16
CCOC(=O)c1cc2occc2n1Cc1ccc(F)cc1 | 20 | 1 | 0.8 | 0 | 18
CC(=O)c1cc2c(cc1NC(=O)CCc1ccccc1)OCO2 | -11 | 0.6 | 1.1 | 42 | 21
